# Gal4-VP16 FLuc – Gal4-VP16 reporter inhibition counter-screen | Drosophila S2 Gal4-VP16 UAS-luciferase, luminescence, 20 h | Potency, µM (doses to about 53.6 µM), inactives show at the top dose activity, negative = inhibition, usual class: inhibitors | 3.5% of 310,000 active | AID 2546;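 also: Gal4-VP16 expression switched on by copper sulfate through the metallothionein promoter; potency is read from the fitted curve at half-maximal effect; % is scaled to controls: 0 for no effect and ±100 for the full control effect; nearly all actives have a fitted effect of over 50% in size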
# ELG1 repair inh – blocks ELG1-dependent DNA repair in HEK293T cells. 2.3% of 330,000 active. HEK293T ELG1-luciferase reporter, luminescence, 16 h; DNA damage induced by 5-fluorouridine. AID 504467. Potency, µM (top dose mostly 46.1 µM), without a hit: at the top dose activity change, negative = inhibition, usual class: inhibitors; also: potency is read from the fitted curve at half-maximal effect; % is scaled to controls: 0 for no effect and ±100 for the full control effect; nearly all actives have a fitted effect of over 55% in size
#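 HEK293T cells expressing luciferase-tagged ELG1 (2,000/well) received 5-Fluorouridine plus compound or DMSO for 16 hr at 37 °C. Luciferase was read by ONE-Glo luminescence after 30 min at room temperature.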
# BRCA1 expr act – activators of BRCA1 expression. AID 624202. MCF7-BRCA1-FFLuc reporter, luminescence, 48 h; response scale: scaled: vehicle 0%, 10 µM genistein 100%. 1.1% of 380,000 active. Potency, µM (top dose mostly 46.1 µM), without a hit: at the highest dose activation, most hits filed as activators; also: potency is read from the fitted curve at half-maximal effect; nearly all actives have a fitted effect of over 80% in size
#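 Compounds are tested at multiple concentrations on MCF7 BRCA1-luciferase reporter cells seeded at 2000 per well; after 48 h, a single luminescence end-point is taken and curves fitted to the normalized data.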
# RORg inh – ROR gamma (mouse) transcription inhibition | Potency, µM (titrated, usually from 53.6 µM), without a hit: at the highest dose activity change, negative = inhibition, most hits filed as inhibitors | Drosophila S2 Gal4-RORgamma UAS-luciferase reporter, 20 h | P51450 | AID 2551 | 5.4% of 310,000 active; also: potency is read from the fitted curve at half-maximal effect; % is scaled to controls: 0 for no effect and ±100 for the full control effect; nearly all actives have a fitted effect of over 60% in size
# Target sequence (P51450 whole entry, looked up, the tested form may be a part): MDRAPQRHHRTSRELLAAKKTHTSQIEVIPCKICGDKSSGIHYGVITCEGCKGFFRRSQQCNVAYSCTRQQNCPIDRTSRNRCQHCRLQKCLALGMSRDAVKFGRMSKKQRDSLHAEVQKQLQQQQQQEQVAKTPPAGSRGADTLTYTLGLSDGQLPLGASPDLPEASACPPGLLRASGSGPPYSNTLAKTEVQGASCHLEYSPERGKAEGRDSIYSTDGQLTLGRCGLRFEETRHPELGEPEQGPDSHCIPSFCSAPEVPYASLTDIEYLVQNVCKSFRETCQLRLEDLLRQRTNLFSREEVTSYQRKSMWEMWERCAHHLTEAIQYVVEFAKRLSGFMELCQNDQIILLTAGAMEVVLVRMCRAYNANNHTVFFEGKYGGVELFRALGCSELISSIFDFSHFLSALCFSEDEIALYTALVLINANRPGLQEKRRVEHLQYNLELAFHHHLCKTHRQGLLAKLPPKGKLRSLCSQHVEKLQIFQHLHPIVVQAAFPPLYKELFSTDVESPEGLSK
#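 Drosophila Schneider cells stably carrying a metallothionein-driven Gal4 DBD–ROR gamma fusion and a UAS-Photinus luciferase reporter were exposed to compound for 1 hr, then induced with copper sulfate (700 uM final) for 20 hr at ambient temperature before luminescence reading.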
# p53 reactivation – restores transcriptional activity of mutant p53; H1299 p53-A138V BP100-luciferase reporter, luminescence, 24 h; Potency, µM (titrated, usually from 92.2 µM), without a hit: top-dose activity change, positive = activation, actives largely listed as activators; 0.063% of 320,000 active; also: potency is read from the fitted curve at half-maximal effect; % of control where 0% means no effect; nearly all actives have a fitted effect of over 45% in size
#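 H1299 (p53-null), stable ts p53-A138V + BP100-Luc; 1000 cells/well, Opti-MEM/10% FBS; cpd 4 pt, 1:5; 24 h, 37 deg C, 5% CO2; detection reagent 10 min RT; luminescence.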
# Giardia killer – kills Giardia lamblia; Giardia lamblia trophozoite viability; activity change, % at 7.66 µM, hits read low; 0.15% of 340,000 active; in the data active = activity change below about -80%; inconclusive = between about -30% and that limit;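 also: parasites exposed to compound for two days anaerobically before the ATP read; % is scaled to controls: 0 for no effect and ±100 for the full control effect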
#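 Giardia trophozoites, 100 cells per well, were exposed to compounds for 48 hrs at 37 deg C under anaerobic conditions; viability was then read as ATP content by bioluminescence after 15-30 min at room temperature.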
# ELG1 FLuc counter – luciferase inhibition in cell-free luciferin readout for ELG1 hits; shares compounds with ELG1 repair inh; cell-free firefly luciferase luminescence counter-screen, ViewLux; Potency, µM (titrated, usually from 46.1 µM), for inactives: top-dose activity change, negative = inhibition, hits mostly inhibitors; 3% of 350 active; AID 624247; also: potency is read from the fitted curve at half-maximal effect; % is scaled to controls: 0 for no effect and ±100 for the full control effect
# ELG1-Luc inh – human ELG1 repair inhibition, luciferase-tagged ELG1 confirmation | Potency, µM (top dose mostly 46.1 µM), for inactives: at the highest dose activity change, negative = inhibition, most hits filed as inhibitors | HEK293T ELG1-luciferase levels, luminescence; cells co-treated with 5-fluorouridine | 68% of 670 active | AID 624248 | shares compounds with ELG1 repair inh; also: potency is read from the fitted curve at half-maximal effect; % is scaled to controls: 0 for no effect and ±100 for the full control effect; nearly all actives have a fitted effect of over 55% in size
# ELG1 MMS Luc – MMS-stimulated human ELG1 repair inhibition, confirmed | shares compounds with ELG1 repair inh | HEK293T luciferase-tagged ELG1 level, MMS stimulated | Potency, µM (highest dose often 46.1 µM), for the others: at the top dose activity change, negative = inhibition, actives largely listed as inhibitors | 53% of 670 active | AID 624249; also: potency is read from the fitted curve at half-maximal effect; % is scaled to controls: 0 for no effect and ±100 for the full control effect; nearly all actives have a fitted effect of over 60% in size
# ELG1 5FU viab – confirmation of ELG1 repair inhibitors: viability with 5FU | shares compounds with ELG1 repair inh | Potency, µM (series often up to 46.1 µM), without a hit: at the top dose activity change, negative = viability loss, most hits filed as cytotoxic | 670 tested, under 10 active | AID 624250 | cell viability with 5-FU, ELG1-dependent repair;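 also: ELG1-luc HEK293T cells cotreated with 5-fluorouridine at 10 µM final; potency is read from the fitted curve at half-maximal effect; viability measured 16 h after compound addition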
# ELG1 MMS cell – confirmation of ELG1 repair inhibitors: viability with MMS; Cell viability with MMS, ELG1-dependent DNA repair; shares compounds with ELG1 repair inh; 33% of 670 active; Potency, µM (series often up to 46.1 µM), inactives show at the top dose activity change, negative = viability loss, usual class: cytotoxic; AID 624251;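 also: ELG1-luc HEK293T cells co-treated with 10 µM MMS; potency is read from the fitted curve at half-maximal effect; viability read 16 h after compound addition; % is scaled to controls: 0 for no effect and ±100 for the full control effect; nearly all actives have a fitted effect of over 60% in size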
# ELG1 unstim viab – counter-screen for ELG1 repair inhibitors: unstimulated cell viability | 8% of 900 active | shares compounds with ELG1 repair inh | cell viability counter-screen, unstimulated, luminescence | Potency, µM (top dose mostly 45.9 µM), for the others: at the highest dose activity change, negative = loss of viability, actives largely listed as cytotoxic;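 also: potency is read from the fitted curve at half-maximal effect; compound exposure lasted 16 hours before reading; % is scaled to controls: 0 for no effect and ±100 for the full control effect; nearly all actives have a fitted effect of over 55% in size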
# FLuc enzyme – inhibits purified firefly luciferase, counter-screen for ELG1 hits. shares compounds with ELG1 repair inh. purified firefly luciferase, luminescence counter-screen. Potency, µM (top dose mostly 57.5 µM), inactives show at the top dose activity, negative = inhibition, most hits filed as inhibitors. 10% of 350 active. AID 624253; also: potency is read from the fitted curve at half-maximal effect; % is scaled to controls: 0 for no effect and ±100 for the full control effect
# Numbers without * were called inactive; ? = inconclusive; . = not tested or not shown. Only some compounds are listed: those with a hit (about 7.6% of all), similar ones and a draw of the others. Unless noted, calls follow the shape of the dose curve; as a rule, active = well fitted curve in the direction sought with a large enough effect; inconclusive = small, poorly fitted or top-dose-only effect, or another doubt; inactive = no such curve, though single readings can be large; an effect the other way counts as inactive or inconclusive.
SMILES,Gal4-VP16 FLuc,ELG1 repair inh,BRCA1 expr act,RORg inh,p53 reactivation,Giardia killer,ELG1-Luc inh,ELG1 MMS Luc,ELG1 5FU viab,ELG1 MMS cell,ELG1 unstim viab,others
O=C(NC1CCCC1)c1cc(COc2ccc3ncccc3c2)on1,5.01µM*,2.31µM*,-20.7%,?,1.7%,-2.3,?,2.5µM*,-2.7%,3.15µM*,?,ELG1 FLuc counter=-3.0%;FLuc enzyme=?
Cc1ccc(NC(=O)CCc2nnc3ccc(N4CCC(C)CC4)nn23)nc1,-9.2%,2.91µM*,13.3%,9.5%,2.2%,15.6,4.45µM*,28.9%,?,-0.5%,?,
CC/C(=N\NC(=S)Nc1cc(C)ccc1C)c1ccc(OC(F)F)cc1,-99.7%,?,-55.1%,?,2.1%,12.8,.,.,.,.,.,
Nc1c(C2CCCCC2)c(=O)on1C(=O)c1ccccc1,.,.,-26.3%,.,.,-4.0,.,.,.,.,.,
CCOC(=O)Cn1c(=NC(=O)C(C)C)sc2c(C)cc(C)cc21,-6.5%,3.26µM*,13.9%,20.6%,1.7%,0.3,14.1µM*,-3.0%,8.3%,?,?,
O=C(NCc1ccccc1Cl)[C@H]1CCCN1C(=O)[C@H]1CCCN1C(=O)c1cccs1,.,.,7.0%,.,.,.,.,.,.,.,.,
COc1cc2c(cc1OC)C1C(=O)c3c(O)cc4c(c3OC1CO2)C=CC(C)(C)O4 (stereo not drawn),0.891µM*,.,.,6.31µM*,.,.,?,0.397µM*,-8.0%,0.397µM*,?,ELG1 FLuc counter=-3.7%;FLuc enzyme=-3.4%
O=C(Nc1ccc(F)cc1)Nc1sccc1-c1nc2ccccc2s1,?,-1.9%,-37.7%,?,-1.0%,-12.8,.,.,.,.,.,
CC(=O)Oc1ccc(-c2nc(-c3ccccc3)no2)cc1,.,.,?,.,.,.,.,.,.,.,?,
COC1=C(N)C(=O)c2nc(-c3nc(C(=O)O)c(C)c(-c4ccc(OC)c(OC)c4O)c3N)ccc2C1=O,?,0.82µM*,?,14.1µM*,-23.6%,?,1.12µM*,0.0397µM*,2.23µM*,0.0561µM*,1.12µM*,ELG1 FLuc counter=2.5µM*;FLuc enzyme=-8.4%

# Screening data from PubChem BioAssay.
